Screening data from PubChem BioAssay.
Giardia FBPA inh-1 = qHTS Assay for Inhibitors of Fructose-1,6-bisphosphate Aldolase from Giardia Lamblia; A8B2U2; Potency, µM (series often up to 59.6 µM), for the others: at the highest dose activity, negative = inhibition, most hits filed as inhibitors; hit rate 0.71% among 290,000; purified Giardia FBPA; further: potency means the concentration at half of the fitted maximal effect; on the % scale 0 is the no-effect control and ±100 the full control effect; nearly all actives have a fitted effect of over 55% in size
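Giardia FBPA (40 nM reagent) was preincubated 10 min at RT with compound (up to 57.5 uM final), then substrate plus GAPDH/TPI/NAD/arsenate coupling system with diaphorase/resazurin was added; resorufin fluorescence (525/598 nm) was read after 20 min.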
LmPK inhibitor = qHTS Assay for Inhibitors of Leishmania Mexicana Pyruvate Kinase (LmPK); purified LmPK, Kinase-Glo ATP luminescence, 1 h; Potency, µM (doses to about 57.5 µM), for inactives: at the highest dose activity change, negative = inhibition, usual class: inhibitors; hit rate 0.37% among 290,000; Q27686; further: potency means the concentration at half of the fitted maximal effect; on the % scale 0 is the no-effect control and ±100 the full control effect
Target sequence (Q27686 whole entry, looked up): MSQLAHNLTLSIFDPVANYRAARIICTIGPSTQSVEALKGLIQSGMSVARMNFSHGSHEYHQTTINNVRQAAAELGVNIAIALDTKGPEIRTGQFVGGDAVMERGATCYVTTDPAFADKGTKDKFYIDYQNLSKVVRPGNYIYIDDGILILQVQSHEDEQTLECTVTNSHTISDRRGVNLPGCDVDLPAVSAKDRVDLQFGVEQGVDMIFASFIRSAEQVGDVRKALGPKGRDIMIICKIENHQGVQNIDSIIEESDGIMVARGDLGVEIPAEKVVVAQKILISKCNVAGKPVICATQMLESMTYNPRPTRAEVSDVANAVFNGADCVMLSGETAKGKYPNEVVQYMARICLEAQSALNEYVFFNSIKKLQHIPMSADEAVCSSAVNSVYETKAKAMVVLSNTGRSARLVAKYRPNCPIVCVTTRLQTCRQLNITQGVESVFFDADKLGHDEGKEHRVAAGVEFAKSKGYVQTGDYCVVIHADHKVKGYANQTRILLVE
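In 50 mM imidazole pH 7.2 with 7 mM MgCl2, LmPK (0.1 nM) turned over PEP (0.5 mM) and ADP (0.1 mM) for 1 h at room temperature. Luciferase read-out of ATP.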
Cycloheximide cs = Cycloheximide Counterscreen for Small Molecule Inhibitors of Shiga Toxin; cell reporter, cycloheximide protein synthesis inhibition counterscreen; max response, %; hit rate 12% among 300,000; in the data active means max response mostly above about 13%, no sharp cut-off; inactive means mostly below about 14%; further: read at 38.3 µM for the half of the compounds with a filed dose; 0% is about no effect
TbPYK inhibitor = qHTS of Trypanosoma Brucei Inhibitors. pyruvate kinase (Trypanosoma brucei), Q57TT1. TbPYK enzyme, Kinase-Glo Plus ATP luminescence, 45 min. Potency, µM (series often up to 76.8 µM), inactives show top-dose activity, negative = inhibition, most hits filed as inhibitors. hit rate 0.12% among 410,000; further: potency means the concentration at half of the fitted maximal effect; on the % scale 0 is the no-effect control and ±100 the full control effect; nearly all actives have a fitted effect of over 50% in size
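Glycolytic pyruvate kinase of T. brucei was incubated with substrate, test compound and 130 uM ADP for 45 minutes at room temperature. Luminescent Kinase-Glo Plus signal was measured after 10 minutes.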
Shiga toxin inh = A qHTS for Small Molecule Inhibitors of Shiga Toxin; Vero cells, Shiga toxin protein synthesis inhibition reporter; inhibition, % at 38.7 µM; hit rate 9.2% among 290,000; in the data active means inhibition mostly above about 28%, no sharp cut-off; inactive means mostly below about 43%; further: 0% is about no effect
Sm TGR inh = qHTS Assay for the Inhibitors of Schistosoma Mansoni Peroxiredoxins | Schistosoma mansoni thioredoxin glutathione reductase (TGR), Q962Y6 | purified TGR, DTNB reduction, TNB absorbance 405 nm | Potency, µM (doses to about 114 µM), without a hit: top-dose activity change, negative = inhibition, usual class: inhibitors | hit rate 3% among 360,000 | AID 485364, 2010; further: potency means the concentration at half of the fitted maximal effect; on the % scale 0 is the no-effect control and ±100 the full control effect; nearly all actives have a fitted effect of over 60% in size
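First, TGR (20 nM dispensed) and NADPH were mixed with compound. Second, a 15 min room-temperature incubation followed. Third, further NADPH and then DTNB were added to start the reaction. Finally, TNB absorbance was monitored kinetically.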
Giardia growth = qHTS Assay for Inhibitors of Fructose-1,6-bisphosphate Aldolase from Giardia Lamblia: Giardia lamblia growth inhibition. Potency, µM (highest dose often 57.5 µM), for inactives: top-dose activity change, negative = inhibition, usual class: inhibitors. Giardia lamblia trophozoite growth inhibition. hit rate 5% among 1,500. shares compounds with Giardia FBPA inh-1;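 further: potency means the concentration at half of the fitted maximal effect; trophozoites exposed to compound for 48 h at 37 °C; on the % scale 0 is the no-effect control and ±100 the full control effect; nearly all actives have a fitted effect of over 70% in size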
Mammal cell tox = qHTS Assay for Inhibitors of Fructose-1,6-bisphosphate Aldolase from Giardia Lamblia: Mammalian cellular toxicity. shares compounds with Giardia FBPA inh-1. mammalian cell viability counter-screen, qHTS. Potency, µM (top dose mostly 57.5 µM), for the others: at the highest dose viability change, negative = toxicity, hits mostly inhibitors. hit rate 4% among 1,500;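 further: Chinese hamster ovary cells used as mammalian cytotoxicity surrogate; viability measured as cellular ATP by luminescence; potency means the concentration at half of the fitted maximal effect; compound exposure lasted 48 h before reading; on the % scale 0 is the no-effect control and ±100 the full control effect; nearly all actives have a fitted effect of over 60% in size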
Giardia FBPA inh-2 = qHTS Assay for Inhibitors of Fructose-1,6-bisphosphate Aldolase from Giardia Lamblia: Primary screen confirmation. Potency, µM (series often up to 57.5 µM), for the others: at the highest dose activity change, negative = inhibition, usual class: inhibitors. AID 2787, 2010. hit rate 5% among 1,500. shares compounds with Giardia FBPA inh-1. purified Giardia aldolase enzyme activity, qHTS; further: potency means the concentration at half of the fitted maximal effect; on the % scale 0 is the no-effect control and ±100 the full control effect; nearly all actives have a fitted effect of over 45% in size
Rabbit FBPA inh = qHTS Assay for Inhibitors of Fructose-1,6-bisphosphate Aldolase from Giardia Lamblia: Rabbit FBPA Selectivity. shares compounds with Giardia FBPA inh-1. AID 2794, 2010. Potency, µM (highest dose often 57.5 µM), without a hit: top-dose activity, negative = inhibition, hits mostly inhibitors. hit rate 4% among 1,500. Rabbit muscle FBPA enzyme inhibition, selectivity counter-screen; further: potency means the concentration at half of the fitted maximal effect; on the % scale 0 is the no-effect control and ±100 the full control effect; nearly all actives have a fitted effect of over 60% in size
Target sequence (P00883 whole entry, looked up): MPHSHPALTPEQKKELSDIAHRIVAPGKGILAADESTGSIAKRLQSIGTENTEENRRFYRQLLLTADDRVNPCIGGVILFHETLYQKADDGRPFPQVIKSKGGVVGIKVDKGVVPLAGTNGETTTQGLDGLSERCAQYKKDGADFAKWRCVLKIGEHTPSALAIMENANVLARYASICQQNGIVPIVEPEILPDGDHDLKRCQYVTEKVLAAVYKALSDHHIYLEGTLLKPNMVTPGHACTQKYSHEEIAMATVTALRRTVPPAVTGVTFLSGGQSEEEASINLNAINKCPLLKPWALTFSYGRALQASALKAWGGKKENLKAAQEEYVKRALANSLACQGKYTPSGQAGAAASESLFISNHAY
GAPDH counter = qHTS Assay for Inhibitors of Fructose-1,6-bisphosphate Aldolase from Giardia Lamblia: Coupling assay counterscreen confirmation | shares compounds with Giardia FBPA inh-1 | GAPDH coupling enzyme counterscreen, biochemical, qHTS | Potency, µM (titrated, usually from 57.5 µM), inactives show at the highest dose activity change, negative = inhibition, hits mostly inhibitors | hit rate 6% among 1,500; further: potency means the concentration at half of the fitted maximal effect; on the % scale 0 is the no-effect control and ±100 the full control effect; nearly all actives have a fitted effect of over 55% in size
Numbers without * were called inactive; ? = inconclusive; nt = no result shown; [ ] = dose if it differs, or a comment. The sample as a whole holds a higher share of hits than the screen did. Unless noted, the call rests on the fitted dose curve; in most records, active means well fitted curve in the direction sought with a large enough effect; inconclusive means small, poorly fitted or top-dose-only effect, or another doubt; inactive means no such curve, though single readings can be large; an effect the other way counts as inactive or inconclusive.

SMILES | Giardia FBPA inh-1 | LmPK inhibitor | Cycloheximide cs | TbPYK inhibitor | Shiga toxin inh | Sm TGR inh | Giardia growth | Mammal cell tox | Giardia FBPA inh-2 | Rabbit FBPA inh | GAPDH counter
CC(C)(C)c1ccc(OCCCn2ccnc2)cc1 | 28µM* | 1% | 8.4* | 16% | 15 | 9% | 12% | 1% | -3% | -8% | -2%
CN1C(=O)N(CC(=O)N2CCN(S(=O)(=O)c3ccc4c(c3)CCC4)CC2)C(=O)C12CCCCC2 | nt | nt | nt | 6% | nt | 4% | nt | nt | nt | nt | nt
O=C(CN1CCCC1c1cccs1)Nc1cc(S(=O)(=O)N2CCCCC2)ccc1Cl (stereo not drawn) | nt | nt | nt | -8% | nt | nt | nt | nt | nt | nt | nt
N#CCCN(CCC#N)S(=O)(=O)c1ccc(C(=O)Nc2nnc(C3=COCCO3)o2)cc1 | 16µM* | 2% | 1 | 3% | 1 | -2% | ? | 15% | 5% | 16% | 2%
Cn1ncc(C(N)=O)c1NC(=S)NC(=O)c1ccc(Br)o1 | 16µM* | 0% | 1 | -6% | -1 | -2% | -7%[10.4 µM] | -9% | 1% | 5% | 8%
CC(=O)c1ccc(NC(=O)CSc2cn(CC(=O)N(C(C)C)C(C)C)c3ccccc23)cc1 | nt | nt | nt | -5% | nt | -9% | nt | nt | nt | nt | nt
O=C(CCNC(=O)c1ccccc1Cl)Nc1ccc(S(=O)(=O)N2CCOCC2)cc1 | nt | nt | nt | 1% | nt | nt | nt | nt | nt | nt | nt
COc1cccc(CNC(=O)CCCN2C(=O)CCn3nc(-c4cccn4C)cc32)c1 | nt | nt | nt | -1% | nt | -11% | nt | nt | nt | nt | nt
COc1ccc(Br)cc1CN(C)CC(=O)NCc1ccc(F)cc1 | 14µM* | -8% | -5 | -3% | 1 | 0% | -15%[10.4 µM] | -4% | 2% | 1% | 14%
O=C(OCC(=O)N1CCCc2ccccc21)c1cccnc1Cl | 2% | -6% | 11 | -2% | 24 | -2% | nt | nt | nt | nt | nt
CCOC(=O)c1cnn(C)c1NC(=O)c1ccc([N+](=O)[O-])cc1 | -2% | -1% | -2 | 0% | -3 | -1% | nt | nt | nt | nt | nt
Cc1[nH]c2ccc(C(=O)N3CCN(c4cccc(Cl)c4)CC3)cc2c1C | -10% | 8% | -2 | -1% | 12 | 7% | nt | nt | nt | nt | nt
Cc1ccc(OCCCn2ccnc2)c(Br)c1 | 18µM* | -4% | 20* | 14% | 33 | 3% | -8%[10.4 µM] | 19% | 2% | 14% | 3%
CCN(CC)C(=O)CSc1n[nH]c(=S)n1N | 7.1µM* | -2% | -1 | 6% | -1 | -7% | -18%[38.3 µM] | -11% | -30% | -19% | -19%
O=C(Nc1ccc(N2CCOCC2)c(Cl)c1)c1ccc(Cl)cc1 | 16µM* | 0% | 32* | -2% | 52* | 4% | ? | -1% | ? | ? | ?
Cc1c(NN=C(C#N)C#N)c(=O)n(-c2ccccc2)n1C | 25µM* | 9% | 6 | -5% | 7 | 22µM* | 17% | 21% | 1% | 2% | 5%
CCCCCCCCCCCCC/C=C/C(O)C(COP(=O)(O)OCCN)NC(=O)CCCCCCCCCCCCCCCCC (stereo not drawn) | 4% | nt | -4 | nt | 0 | nt | nt | nt | nt | nt | nt
O=C(Nc1nccs1)c1ccccn1 | 18µM* | -27% | 67* | 0% | 97* | -2% | ? | -15% | 1% | 2% | 3%
COC(=O)c1c(NC(=O)C(C)(C)C)sc2c1CCN(Cc1ccccc1)C2 | 11µM* | 2% | 2 | -2% | 7 | 0% | -30% | -16% | -4% | 9% | -14%
Cc1nc(N2CCOCC2)c2c(C(=O)NCc3ccc(Cl)cc3)c(C)oc2n1 | nt | nt | nt | -2% | nt | 4% | nt | nt | nt | nt | nt
O=C(NC(=S)Nc1cccc(C(F)(F)F)c1)c1ccc2nonc2c1 | 10µM* | 8% | -2 | -9% | 8 | ? | 6%[10.4 µM] | -9% | 9% | 0% | 3%
CCCCN(C)S(=O)(=O)c1ccc(C(=O)Nc2nnc(C3=COCCO3)o2)cc1 | 18µM* | 1%[11.5 µM] | -3 | 2% | -17 | 11% | ? | 14% | 5% | 1% | 3%
Nc1ccc2nc(CCCCCCc3nc4ccc(N)cc4[nH]3)[nH]c2c1 | -28% | 8% | -3 | 0% | -4 | 8% | nt | nt | nt | nt | nt
Nc1nc2c(s1)CCc1c-2cnn1-c1ccccc1 | 0.4µM* | 14µM* | 46* | ? | 151* | 2.8µM* | ? | ? | 13µM* | 14µM* | 13µM*
Cc1ccc(/C=C2\SC(=S)N(CC3CCCO3)C2=O)o1 (stereo not drawn) | 18µM* | -7% | 1 | ? | 9 | 4µM* | -22% | 10% | -23% | -10% | -18%
SMILES | Giardia FBPA inh-1 | LmPK inhibitor | Cycloheximide cs | TbPYK inhibitor | Shiga toxin inh | Sm TGR inh | Giardia growth | Mammal cell tox | Giardia FBPA inh-2 | Rabbit FBPA inh | GAPDH counter
O=C(CNC(=O)c1ccco1)NCC(=O)OCc1cccc(Cl)c1 | -1% | 1% | -2 | 0% | -14 | -45% | nt | nt | nt | nt | nt
CNC(=O)Oc1ccc2c(c1)[C@@]1(C)CCN(C)C1N2C (stereo partly drawn) | 6% | nt | nt | nt | nt | nt | nt | nt | nt | nt | nt
CN(C)CCCNCC(=O)c1c(-c2ccccc2)n(C)c2ccccc12 | 14µM* | -11% | 2 | 2% | 4 | 50µM* | 9% | -3% | 3% | -1% | 5%
Oc1cccc2nc3ccccc3nc12 | 18µM* | -2% | 21* | 0% | 44 | ? | -2%[10.4 µM] | -10% | ? | -21% | ?
O=C(CSc1n[nH]c(-c2ccccc2)n1)c1ccc(O)c(O)c1 | 8.9µM* | 8% | 3 | -11% | -2 | 3% | -18%[10.4 µM] | -16% | -28% | -24% | -13%
Cc1ccc(S(=O)(=O)N/N=C\c2cc([N+](=O)[O-])ccc2Cl)cc1 | -7% | 4% | 2 | 2% | -9 | -20% | nt | nt | nt | nt | nt
